Source: PubChem BioAssay (Tox21)
Values without a mark were called inactive. Activity calls are given as the source filed them. Calls follow the shape of the full dose curve. Positions of bridges follow the written chain, without caps; N, C: chain ends. Non-standard residues stand in square brackets, D forms with d. Residues, ends and D or L forms follow the SMILES beside them. *: point of attachment. X2 = CC[C@H](C)CCCCC(=O)*; Orn = NCCC[C@H](N)C(=O)O; Dab = NCC[C@H](N)C(=O)O; Mpa = O=C(O)CCS

Tested on: not listed separately
Assay: qHTS assay to identify small molecule antagonists of the estrogen receptor alpha (ER-alpha) signaling pathway - cell viability counter screen (AID 743074);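 also: HEK293 cells carrying ER-alpha-UAS-bla reporter stimulated with 17beta-estradiol; nearly all actives have a fitted effect of over 45% in size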
Settings: ERalpha-bla HEK293 viability, CellTiter-Glo luminescence, 18 h; series mostly up to 69.4 µM; activity, negative = cytotoxicity: at the top concentration
% is scaled to controls: 0 for no effect and ±100 for the full control effect.

**Q.** For `O=C(NCCNCC(O)COc1ccc(O)cc1)N1CCOCC1` (stereo not given), which “activity, negative = cytotoxicity” value is on record?
**A.** -10.5%

**Q.** With `CCOc1ccc(C[C@H]2NC(=O)CCSSC[C@@H](C(=O)N3CCC[C@H]3C(=O)N[C@@H](CCCN)C(=O)NCC(N)=O)NC(=O)[C@H](CC(N)=O)NC(=O)[C@H]([C@@H](C)O)NC(=O)[C@H]([C@@H](C)CC)NC2=O)cc1` ([Mpa][dY](Et)ITNCP[Orn]G-NH2; disulfide 1-6) as the compound, how does the “activity, negative = cytotoxicity” value read?
**A.** -8.73%

**Q.** With `CC(C)CN(C[C@@H](O)[C@H](Cc1ccccc1)NC(=O)O[C@H]1CO[C@H]2OCC[C@H]21)S(=O)(=O)c1ccc(N)cc1` as the compound, how does the “activity, negative = cytotoxicity” value read?
**A.** 10.3%

**Q.** For `CCCCCCCCCCCCCCCCCC(=O)OCC(C)O` (stereo not given), which “activity, negative = cytotoxicity” value is on record?
**A.** -23.3%

**Q.** For `CC(NNC(=O)c1ccccc1)c1ccccc1` (stereo not given), which “activity, negative = cytotoxicity” value is on record?
**A.** 15.9%

**Q.** For `CC(=O)O[C@H]1C(=O)[C@@]2(C)[C@H]([C@H](OC(=O)c3ccccc3)[C@]3(O)C[C@H](OC(=O)[C@H](O)[C@@H](NC(=O)c4ccccc4)c4ccccc4)C(C)=C1C3(C)C)[C@]1(OC(C)=O)CO[C@@H]1C[C@@H]2O`, which “activity, negative = cytotoxicity” value is on record?
**A.** 14.3%

**Q.** With `CCC(=O)NS(=O)(=O)c1ccc(-c2c(-c3ccccc3)noc2C)cc1` as the compound, how does the “activity, negative = cytotoxicity” value read?
**A.** -17.9%

**Q.** For `CN(C(=O)CO)c1c(I)c(C(=O)NCC(O)CO)c(I)c(C(=O)NCC(O)CO)c1I` (stereo not given), which “activity, negative = cytotoxicity” value is on record?
**A.** -17.5%

**Q.** With `CC(C(=O)O)c1ccc(N2Cc3ccccc3C2=O)cc1` (stereo not given) as the compound, how does the “activity, negative = cytotoxicity” value read?
**A.** -24.3%

Biological target: Estrogen receptor (Homo sapiens) (UniProt P03372)
Sequence (P03372 whole entry, looked up): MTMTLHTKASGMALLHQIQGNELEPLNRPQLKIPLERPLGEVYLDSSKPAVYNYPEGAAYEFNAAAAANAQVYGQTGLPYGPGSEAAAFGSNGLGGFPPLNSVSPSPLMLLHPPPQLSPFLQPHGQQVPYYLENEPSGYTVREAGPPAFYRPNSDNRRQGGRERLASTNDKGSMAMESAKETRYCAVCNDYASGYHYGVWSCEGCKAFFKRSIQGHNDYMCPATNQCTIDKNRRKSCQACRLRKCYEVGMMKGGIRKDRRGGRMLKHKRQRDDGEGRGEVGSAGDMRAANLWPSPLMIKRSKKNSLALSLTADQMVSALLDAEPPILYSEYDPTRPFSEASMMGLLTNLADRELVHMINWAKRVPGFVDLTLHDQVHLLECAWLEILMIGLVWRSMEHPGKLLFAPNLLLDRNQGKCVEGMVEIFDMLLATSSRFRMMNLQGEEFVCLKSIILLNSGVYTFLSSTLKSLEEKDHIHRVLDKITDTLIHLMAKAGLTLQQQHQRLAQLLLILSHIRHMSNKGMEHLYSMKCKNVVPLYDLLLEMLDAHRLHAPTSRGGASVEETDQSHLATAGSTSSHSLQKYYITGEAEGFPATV
Assay: qHTS assay to identify small molecule agonists of the estrogen receptor alpha (ER-alpha) signaling pathway (AID 743075);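 also: HEK293 GripTite cells with ER-alpha and UAS-driven beta-lactamase reporter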; also: potency is read from the fitted curve at half-maximal effect
Settings: HEK293 ER-alpha-UAS-bla, beta-lactamase FRET ratio, 18 h; series mostly up to 70.1 µM; activation: at the top concentration

**Q.** For `O=C(O)c1cccc(/C=C2/C[C@@H]3[C@@H](/C=C/[C@@H](O)C4CCCCC4)[C@H](O)C[C@@H]3O2)c1`, which “activation” value is on record?
**A.** -3.99%

**Q.** With `CC1(C)S[C@@H]2[C@H](NC(=O)[C@H](N)c3ccccc3)C(=O)N2[C@H]1C(=O)OCOC(=O)[C@@H]1N2C(=O)C[C@H]2S(=O)(=O)C1(C)C` as the compound, how does the “activation” value read?
**A.** -8.7%

**Q.** For `NCCC(=O)[N-][C@@H](Cc1cnc[nH]1)C(=O)O.[Zn]`, which “activation” value is on record?
**A.** 0.957%

**Q.** Which “activation” value does the source give for `CNc1cc(OC)c(C(=O)N[C@H]2CCN(Cc3ccccc3)[C@H]2C)cc1Cl` here?
**A.** 1.02%

**Q.** With `C#CCOc1ccc2c(C)cc(=O)oc2c1` as the compound, how does the “activation” value read?
**A.** 4.26%

**Q.** With `OC[C@H]1O[C@@H](n2cnc3c2NC=NC[C@H]3O)C[C@@H]1O` as the compound, how does the “activation” value read?
**A.** -1.82%

**Q.** For `CCCC(=O)Nc1c(I)cc(I)c(CC(CC)C(=O)O)c1I` (stereo not given), which “activation” value is on record?
**A.** -2.34%

**Q.** With `O=P(O)(O)OC(CO)CO` as the compound, how does the “activation” value read?
**A.** -0.155%

**Q.** For `CCCCCCCCCCCCCCCC(=O)O[C@@H]1[C@@H](O)[C@@H](O)[C@@H]([C@H](NC(=O)[C@@H]2C[C@@H](CCC)CN2C)[C@H](C)Cl)O[C@@H]1SC`, which “activation” value is on record?
**A.** -1.06%

**Q.** For `CC(=O)O[C@H]1C[C@@]2(C)[C@@H](C[C@@H](O)[C@H]3[C@@]4(C)CC[C@@H](O)[C@@H](C)[C@@H]4CC[C@@]32C)/C1=C(\CCC=C(C)C)C(=O)O`, which “activation” value is on record?
**A.** 13.5%

**Q.** With `C[C@H](CSC(=O)c1ccccc1)C(=O)N1C[C@@H](Sc2ccccc2)C[C@H]1C(=O)O` as the compound, how does the “activation” value read?
**A.** -1.05%

**Q.** Which “activation” value does the source give for `O=S(O)CNc1ccc(S(=O)(=O)c2ccc(NCS(=O)O)cc2)cc1` here?
**A.** -1.81%

**Q.** Which “activation” value does the source give for `CC(=O)O[C@H]1C[C@@H]2CC[C@@H]3[C@H](CC[C@@]4(C)[C@H]3C[C@H](N3CC[N+](C)(C)CC3)[C@@H]4OC(C)=O)[C@@]2(C)C[C@@H]1N1CC[N+](C)(C)CC1` here?
**A.** -1.15%

**Q.** With `O=C1O[C@H]2[C@H](O)[C@@H]1OC(O)[C@H]2O` (stereo not given in full) as the compound, how does the “activation” value read?
**A.** 14.1%

**Q.** For `CC[C@H]1OC(=O)[C@H](C)[C@@H](O[C@H]2C[C@@](C)(OC)[C@@H](O)[C@H](C)O2)[C@H](C)[C@@H](O[C@@H]2O[C@H](C)C[C@H](N(C)C)[C@H]2O)[C@](C)(O)C[C@@H](C)[C@@H]2N[C@@H](COCCOC)O[C@@H]([C@H]2C)[C@]1(C)O`, which “activation” value is on record?
**A.** -1.93%

**Q.** With `Cn1c(=O)c2c(ncn2CCOC(=O)C(C)(C)Oc2ccc(Cl)cc2)n(C)c1=O` as the compound, how does the “activation” value read?
**A.** -0.822%

**Q.** With `O=C(O)c1ccc(OCCn2ccnc2)cc1` as the compound, how does the “activation” value read?
**A.** -1.44%

**Q.** With `CO[C@@H]1[C@@H](O[C@@H]2O[C@H](C)[C@@H](O[C@H]3C[C@@](C)(O)[C@@H](OC(=O)CC(C)C)[C@H](C)O3)[C@H](N(C)C)[C@H]2O)[C@@H](CC=O)C[C@@H](C)[C@@H](O)/C=C/C=C/C[C@@H](C)OC(=O)C[C@H]1O` as the compound, how does the “activation” value read?
**A.** 3.12%

**Q.** With `CCN(CC)CCOc1ccc2nc(N(C)C)sc2c1` as the compound, how does the “activation” value read?
**A.** 1.56%

**Q.** For `COc1cc([C@@H]2c3cc4c(cc3C(O[C@@H]3O[C@@H]5COC(c6cccs6)O[C@H]5[C@H](O)[C@H]3O)C3COC(=O)[C@@H]32)OCO4)cc(OC)c1O` (stereo not given in full), which “activation” value is on record?
**A.** -5.32%

**Q.** With `COCC1=C(C(=O)OC(C)OC(=O)OC(C)C)N2C(=O)[C@@H](NC(=O)/C(=N\OC)c3csc(N)n3)[C@H]2SC1` (stereo not given in full) as the compound, how does the Potency read?
**A.** inactive

**Q.** Which “activation” value does the source give for `Cc1cccc(C)c1Nc1ncccc1C(=O)O` here?
**A.** -3.26%

**Q.** Which Potency does the source give for `CC1=C(/C=C/C(C)=C/C=C/C(C)=C/C=C/C=C(C)/C=C/C=C(C)/C=C/C2=C(C)C(=O)CCC2(C)C)C(C)(C)CCC1=O` here?
**A.** 26.8 µM [inconclusive] (active)

**Q.** Which “activation” value does the source give for `O=C1C(=O)c2ncccc2-c2cccnc21` here?
**A.** 9.83%

**Q.** With `CC[C@H](C)CCCCC(=O)N[C@@H](CCN)C(=O)N[C@H](C(=O)N[C@@H](CCN)C(=O)N[C@H]1CCNC(=O)[C@H]([C@@H](C)O)NC(=O)[C@H](CCN)NC(=O)[C@H](CCN)NC(=O)[C@H](CC(C)C)NC(=O)[C@@H](CC(C)C)NC(=O)[C@H](CCN)NC1=O)[C@@H](C)O` (X2-[Dab]T[Dab][Dab][Dab][dL]L[Dab][Dab]T; lactam 4-C) as the compound, how does the “activation” value read?
**A.** 3.2%

**Q.** With `O=C(NCCNCC(O)COc1ccc(O)cc1)N1CCOCC1` (stereo not given) as the compound, how does the “activation” value read?
**A.** -1.58%

**Q.** For `CCOc1ccc(C[C@H]2NC(=O)CCSSC[C@@H](C(=O)N3CCC[C@H]3C(=O)N[C@@H](CCCN)C(=O)NCC(N)=O)NC(=O)[C@H](CC(N)=O)NC(=O)[C@H]([C@@H](C)O)NC(=O)[C@H]([C@@H](C)CC)NC2=O)cc1` ([Mpa][dY](Et)ITNCP[Orn]G-NH2; disulfide 1-6), which “activation” value is on record?
**A.** 1.44%

**Q.** For `CC(C)CN(C[C@@H](O)[C@H](Cc1ccccc1)NC(=O)O[C@H]1CO[C@H]2OCC[C@H]21)S(=O)(=O)c1ccc(N)cc1`, which “activation” value is on record?
**A.** 8.16%

**Q.** With `CC(=O)O[C@H]1C(=O)[C@@]2(C)[C@H]([C@H](OC(=O)c3ccccc3)[C@]3(O)C[C@H](OC(=O)[C@H](O)[C@@H](NC(=O)c4ccccc4)c4ccccc4)C(C)=C1C3(C)C)[C@]1(OC(C)=O)CO[C@@H]1C[C@@H]2O` as the compound, how does the “activation” value read?
**A.** 1.81%

**Q.** Which “activation” value does the source give for `CCC(=O)NS(=O)(=O)c1ccc(-c2c(-c3ccccc3)noc2C)cc1` here?
**A.** -2.95%

**Q.** Which “activation” value does the source give for `CN(C(=O)CO)c1c(I)c(C(=O)NCC(O)CO)c(I)c(C(=O)NCC(O)CO)c1I` (stereo not given) here?
**A.** -1.48%
